Counter-ions that a name gives are not always drawn. ± gives the standard deviation of the averaged measurements.
Each compound was assayed on Escherichia coli ATCC BAA-2469 (assay: percent growth inhibition of drug alone vs DMSO control; higher = more growth inhibition). Details: antibiotic (0.125x MIC): none (0.1% DMSO); 7 µM.
Method: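 Prestwick drugs tested at 20 uM and 7 uM with an antibiotic at 0.125x MIC (16 mg/L when MIC >128 mg/L) against E. coli ATCC BAA-2469 (NDM-1) in CAMHB, 384-well plates, duplicate runs. Percent growth inhibition was computed from OD600 (24 h minus 0 h) relative to DMSO wells. Drug + DMSO-only wells are also given. […]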

| Structure (SMILES) | percent growth inhibition of drug alone [%] |
| --- | --- |
| COc1ccccc1OCC(O)CO (stereo unspecified) [Guaifenesin] | -0.628 ± 1.6 |
| Cc1c(OCC(F)(F)F)ccnc1C[S+]([O-])c1nc2ccccc2[nH]1 (stereo unspecified) [Lansoprazole] | 2.04 ± 3.3 |
| Nc1ccn([C@@H]2O[C@H](CO)[C@@H](O)C2(F)F)c(=O)n1 [Gemcitabine] | 15.3 ± 12 |
| C[C@H]1[C@H](NC(=O)/C(=N\OC(C)(C)C(=O)O)c2csc(N)n2)C(=O)N1S(=O)(=O)O [Aztreonam] | 13.2 ± 14 |
| CCCCCCCCNC(C)C(O)c1ccc(SC(C)C)cc1 (stereo unspecified) [Suloctidil] | 7.25 ± 11 |
| OCCN1CCN(CCCN2c3ccccc3Sc3ccc(C(F)(F)F)cc32)CC1 [Fluphenazine dihydrochloride] | 1.91 ± 1.5 |
| N=C(NCCCCCCNC(=N)NC(=N)Nc1ccc(Cl)cc1)NC(=N)Nc1ccc(Cl)cc1 [Chlorhexidine] | 103 ± 2.7 |
| CCCCC(CC)CNC(=N)NC(=N)NCCCCCCNC(=N)NC(=N)NCC(CC)CCCC (stereo unspecified) [Alexidine dihydrochloride] | 102 ± 2 |
| Cc1cc(N)c2ccccc2[n+]1CCCCCCCCCC[n+]1c(C)cc(N)c2ccccc21 [Dequalinium dichloride] | 2.01 ± 0.53 |
| CCOC(=O)c1ccc(OC(=O)CCCCCNC(=N)N)cc1 [Gabexate mesilate] | 3.5 ± 6.5 |
| COc1ccc2c(c1)c(CC(=O)OCC(=O)O)c(C)n2C(=O)c1ccc(Cl)cc1 [Acemetacin] | 2.19 ± 1 |
| COc1cc(NS(=O)(=O)c2ccc(N)cc2)nc(OC)n1 [Sulfadimethoxine] | -0.418 ± 1.2 |
| CCCCCCCCCCCCCCCC[N+](C)(C)CCN(Cc1ccc(OC)cc1)c1ncccn1 [Thonzonium bromide] | 3.7 ± 4.2 |
| CC1=C(/C=C/C(C)=C/C=C/C(C)=C\C(=O)O)C(C)(C)CCC1 [Isotretinoin] | 1.08 ± 2.4 |
| C#C[C@]1(O)CC[C@H]2[C@@H]3CCC4=C(CCC(=O)C4)[C@H]3CC[C@@]21C [Norethynodrel] | 0.455 ± 0.56 |
| Nc1nnc(-c2cccc(Cl)c2Cl)c(N)n1 [Lamotrigine] | 2.35 ± 0.19 |
| Nc1nc(F)nc2c1ncn2[C@@H]1O[C@H](CO)[C@@H](O)[C@@H]1O [Fludarabine] | 23 ± 20 |
| Cc1cc(/C=C/c2ccc3cc(N(C)C)ccc3[n+]2C)c(C)n1-c1ccccc1 [Pyrvinium pamoate] | 11.8 ± 12 |
| C#C[C@]1(OC(C)=O)CC[C@H]2[C@@H]3CCC4=C[C@@H](OC(C)=O)CC[C@@H]4[C@H]3CC[C@@]21C [Ethynodiol diacetate] | -1.57 ± 7.4 |
| O=C(O)CN(CCN(CC(=O)O)CC(=O)O)CCN(CC(=O)O)CC(=O)O [Pentetic acid] | 0.0597 ± 2.1 |
| Oc1c(I)cc(Cl)c2cccnc12 [Clioquinol] | 11.8 ± 2.5 |
| Cc1cn([C@H]2C[C@H](N=[N+]=[N-])[C@@H](CO)O2)c(=O)[nH]c1=O [Zidovudine, AZT] | 102 ± 2.3 |

Same assay, conditions: antibiotic (0.125x MIC): none (0.1% DMSO); 20 µM

| Structure (SMILES) | percent growth inhibition of drug alone [%] |
| --- | --- |
| COc1ccccc1OCC(O)CO (stereo unspecified) [Guaifenesin] | -0.463 ± 1.9 |
| Cc1c(OCC(F)(F)F)ccnc1C[S+]([O-])c1nc2ccccc2[nH]1 (stereo unspecified) [Lansoprazole] | 4.77 ± 4.3 |
| Nc1ccn([C@@H]2O[C@H](CO)[C@@H](O)C2(F)F)c(=O)n1 [Gemcitabine] | 28.3 ± 14 |
| CCCCCCCCNC(C)C(O)c1ccc(SC(C)C)cc1 (stereo unspecified) [Suloctidil] | 10.4 ± 16 |
| OCCN1CCN(CCCN2c3ccccc3Sc3ccc(C(F)(F)F)cc32)CC1 [Fluphenazine dihydrochloride] | 3.64 ± 1.5 |
| N=C(NCCCCCCNC(=N)NC(=N)Nc1ccc(Cl)cc1)NC(=N)Nc1ccc(Cl)cc1 [Chlorhexidine] | 106 ± 2.6 |
| CCCCC(CC)CNC(=N)NC(=N)NCCCCCCNC(=N)NC(=N)NCC(CC)CCCC (stereo unspecified) [Alexidine dihydrochloride] | 112 ± 12 |
| Cc1cc(N)c2ccccc2[n+]1CCCCCCCCCC[n+]1c(C)cc(N)c2ccccc21 [Dequalinium dichloride] | 12.5 ± 11 |
| CCOC(=O)c1ccc(OC(=O)CCCCCNC(=N)N)cc1 [Gabexate mesilate] | 0.291 ± 0.37 |
| COc1ccc2c(c1)c(CC(=O)OCC(=O)O)c(C)n2C(=O)c1ccc(Cl)cc1 [Acemetacin] | 1.2 ± 0.59 |
| COc1cc(NS(=O)(=O)c2ccc(N)cc2)nc(OC)n1 [Sulfadimethoxine] | -0.552 ± 0.63 |
| CC1=C(/C=C/C(C)=C/C=C/C(C)=C\C(=O)O)C(C)(C)CCC1 [Isotretinoin] | 3.78 ± 1.7 |
| C#C[C@]1(O)CC[C@H]2[C@@H]3CCC4=C(CCC(=O)C4)[C@H]3CC[C@@]21C [Norethynodrel] | 5.02 ± 3.1 |
| Nc1nnc(-c2cccc(Cl)c2Cl)c(N)n1 [Lamotrigine] | 1.91 ± 1.2 |
| Nc1nc(F)nc2c1ncn2[C@@H]1O[C@H](CO)[C@@H](O)[C@@H]1O [Fludarabine] | 59.1 ± 4.9 |
| Cc1cc(/C=C/c2ccc3cc(N(C)C)ccc3[n+]2C)c(C)n1-c1ccccc1 [Pyrvinium pamoate] | 13.6 ± 3.2 |
| C#C[C@]1(OC(C)=O)CC[C@H]2[C@@H]3CCC4=C[C@@H](OC(C)=O)CC[C@@H]4[C@H]3CC[C@@]21C [Ethynodiol diacetate] | -0.574 ± 3.8 |
| O=C(O)CN(CCN(CC(=O)O)CC(=O)O)CCN(CC(=O)O)CC(=O)O [Pentetic acid] | 0.251 ± 0.41 |
| Cc1cn([C@H]2C[C@H](N=[N+]=[N-])[C@@H](CO)O2)c(=O)[nH]c1=O [Zidovudine, AZT] | 115 ± 12 |
